Reference: article PMC5540273 (PLoS ONE, 2017)

Test system: ICK
Conditions: concentration: 1 μM, replicates: in singlicate; n = 1
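Further: KINOMEscan kinase panel screen.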

SMILES | %Inh
COC(=O)c1cccc(NC(=O)NCCNc2ccnc(Nc3ccc(F)cc3)n2)c1 [GSK1379883] | 0%
O=C(Nc1ccccc1)Nc1ccc(Oc2ccc3nccn3n2)cc1 | 0%
Cl.Cl.c1ccc(-c2cc3ccncc3cc2OC2CCNCC2)cc1 [GSK1122999] | 0%
Clc1cc(Nc2ncnc3cc[nH]c23)ccc1OCc1ccccn1 | 18%
Cn1cc(-c2ccc3c(c2)CCN3C(=O)Cc2cccc(C(F)(F)F)c2)c2c(N)ncnc21 [GSK2606414] | 4%
CNc1nccc(-c2c(-c3ccc(F)cc3)ncn2C2CCN(C)CC2)n1 [SB-222903] | 0%
N#Cc1ccc(Oc2ccc(Nc3ncnc4cc[nH]c34)cc2Cl)cc1 | 0%
Cl.c1ccc(Cn2ccc3cc(Nc4ncnc5ccccc45)ccc32)cc1 [GW275568] | 0%
Nc1nc(-c2cccnc2)c(-c2ccnc3ccccc23)s1 [GW684083] | 0%
O=C(Nc1n[nH]c2nc(-c3ccco3)c(Br)cc12)c1ccc(CN2CCCC2)cc1.O=C(O)[C@H](O)[C@@H](O)C(=O)O [SB-742352] | 37%
Fc1cccc(COc2ccc(Nc3ncnc4sc(-c5ccc[nH]5)cc34)cc2Cl)c1 [GW707818] | 0%
Clc1cccc(-c2nc(Nc3ccncc3)c3ccccc3n2)c1 [GW873004] | 0%
CC(C)(C)OC(=O)NC1CCCN(c2cc(-c3ccc4c(N)n[nH]c4c3)nc(N)n2)C1 (stereo not drawn) [GSK2286096] | 7%
COc1ccc(-c2oc3ncnc(N)c3c2-c2ccc(OC)cc2)cc1 [SB-589132] | 0%
Nc1nc(-c2ccccn2)c(-c2ccnc3ccccc23)s1 [GW548057] | 7%
CCCc1ccc(S(=O)(=O)NC2CCN(c3ccnc(Nc4ccc(OC)cc4)n3)C2)cc1 (stereo not drawn) [GSK1379737] | 0%
COC(=O)c1c(-c2ccccc2)c2cc(Cl)ccc2c(=O)n1Cc1ccc(S(C)(=O)=O)cc1 | 32%
Cl.Fc1ccccc1COc1ccc(Nc2ncnc3ccc(-c4nnc(C(F)(F)F)o4)cc23)cc1Cl [GW424170] | 0%

SMILES | %Inh
Oc1ccc2ncnc(Nc3ccc(OCc4ccccc4)cc3)c2c1 [GI262866] | 7%
CSc1nn2c(=O)cc(N3CCOCC3)nc2n1Cc1cccc(Cl)c1Cl [GSK2347225] | 0%
CCc1nc(-c2cccc(N(C)S(=O)(=O)c3ccccc3)c2)c(-c2ccnc(Nc3ccc(N4CCN(C(C)=O)CC4)nc3)n2)s1 [GSK1645895] | 13%
COc1cc2ncnc(Nc3ccc(OCc4ccccc4Br)c(Cl)c3)c2cc1OC.Cl [GI261590] | 0%
Cc1ccc(C)c(NC(=O)NCCNc2ccnc(Nc3ccc(F)cc3)n2)c1 [GSK1379878] | 0%
CN1CCC(n2cnc(-c3ccc(F)cc3)c2-c2ccnc(NC3CCNCC3)n2)CC1 [SB-229482] | 45%
CN1c2ccc(-c3ccc(C(=O)NCCO)cc3)cc2-c2[nH]ncc2S1(=O)=O | 0%
O=C(Nc1ccccc1F)NC1CCN(c2ccnc(Nc3ccc(F)cc3)n2)C1 (stereo not drawn) [GSK1379722] | 100%
Cn1ccc2ncnc(Nc3ccc(Oc4cccc(Cl)c4)c(Cl)c3)c21 | 12%
CCC(CC)(CC)n1cnc2c(N)ncnc21 [SKF-97620] | 32%
Cl.Cn1ccc(-c2cccc(Nc3ccnc4cc(-c5nccs5)ccc34)c2)n1 [GW525701] | 11%
Fc1ccc(Nc2nccc(-c3c(-c4ccc(Cl)cc4)nn4ncccc34)n2)cc1F [GW829058] | 25%
COc1ccc(NC(=O)c2ccc(-c3cc(-c4nnc(C)o4)ccc3C)cc2)cc1 [GW595885] | 4%
CS(=O)(=O)CCNCc1ccc(-c2ccc3ncnc(Nc4ccc(OCc5ccccc5)c(Cl)c4)c3c2)o1.Cl [GW574783] | 0%
CCn1c(-c2ccncc2)nc2cnccc21 [SB-735216] | 10%
c1ccc(-c2ccc3c(-c4ccnc(Nc5ccc6c(c5)OCCO6)n4)cnn3n2)cc1 [GW818941] | 8%
Cc1cc(N2CCC(NS(=O)(=O)c3ccc(F)cc3)CC2)nc(Nc2cccc(C#N)c2)n1.O=C(O)C(F)(F)F [GSK1653537] | 0%
COc1ccc(Nc2nccc(N3CCC(NC(=O)Nc4ccc5c(c4)OCO5)C3)n2)cc1 (stereo not drawn) [GSK1379745] | 0%

Test system: IGF1R
Conditions: concentration: 1 μM, replicates: in singlicate; n = 1

SMILES | %Inh
COC(=O)c1cccc(NC(=O)NCCNc2ccnc(Nc3ccc(F)cc3)n2)c1 [GSK1379883] | 6%
O=C(Nc1ccccc1)Nc1ccc(Oc2ccc3nccn3n2)cc1 | 0%
Cl.Cl.c1ccc(-c2cc3ccncc3cc2OC2CCNCC2)cc1 [GSK1122999] | 0%
Clc1cc(Nc2ncnc3cc[nH]c23)ccc1OCc1ccccn1 | 0%
Cn1cc(-c2ccc3c(c2)CCN3C(=O)Cc2cccc(C(F)(F)F)c2)c2c(N)ncnc21 [GSK2606414] | 0%
CNc1nccc(-c2c(-c3ccc(F)cc3)ncn2C2CCN(C)CC2)n1 [SB-222903] | 0%
N#Cc1ccc(Oc2ccc(Nc3ncnc4cc[nH]c34)cc2Cl)cc1 | 0%
Cl.c1ccc(Cn2ccc3cc(Nc4ncnc5ccccc45)ccc32)cc1 [GW275568] | 0%
Nc1nc(-c2cccnc2)c(-c2ccnc3ccccc23)s1 [GW684083] | 13%
O=C(Nc1n[nH]c2nc(-c3ccco3)c(Br)cc12)c1ccc(CN2CCCC2)cc1.O=C(O)[C@H](O)[C@@H](O)C(=O)O [SB-742352] | 0%
Fc1cccc(COc2ccc(Nc3ncnc4sc(-c5ccc[nH]5)cc34)cc2Cl)c1 [GW707818] | 0%
Clc1cccc(-c2nc(Nc3ccncc3)c3ccccc3n2)c1 [GW873004] | 0%
CC(C)(C)OC(=O)NC1CCCN(c2cc(-c3ccc4c(N)n[nH]c4c3)nc(N)n2)C1 (stereo not drawn) [GSK2286096] | 0%
COc1ccc(-c2oc3ncnc(N)c3c2-c2ccc(OC)cc2)cc1 [SB-589132] | 0%
Nc1nc(-c2ccccn2)c(-c2ccnc3ccccc23)s1 [GW548057] | 9%
CCCc1ccc(S(=O)(=O)NC2CCN(c3ccnc(Nc4ccc(OC)cc4)n3)C2)cc1 (stereo not drawn) [GSK1379737] | 8%
COC(=O)c1c(-c2ccccc2)c2cc(Cl)ccc2c(=O)n1Cc1ccc(S(C)(=O)=O)cc1 | 0%
Cl.Fc1ccccc1COc1ccc(Nc2ncnc3ccc(-c4nnc(C(F)(F)F)o4)cc23)cc1Cl [GW424170] | 11%

SMILES | %Inh
Oc1ccc2ncnc(Nc3ccc(OCc4ccccc4)cc3)c2c1 [GI262866] | 0%
CSc1nn2c(=O)cc(N3CCOCC3)nc2n1Cc1cccc(Cl)c1Cl [GSK2347225] | 0%
CCc1nc(-c2cccc(N(C)S(=O)(=O)c3ccccc3)c2)c(-c2ccnc(Nc3ccc(N4CCN(C(C)=O)CC4)nc3)n2)s1 [GSK1645895] | 0%
COc1cc2ncnc(Nc3ccc(OCc4ccccc4Br)c(Cl)c3)c2cc1OC.Cl [GI261590] | 0%
Cc1ccc(C)c(NC(=O)NCCNc2ccnc(Nc3ccc(F)cc3)n2)c1 [GSK1379878] | 0%
CN1CCC(n2cnc(-c3ccc(F)cc3)c2-c2ccnc(NC3CCNCC3)n2)CC1 [SB-229482] | 0%
CN1c2ccc(-c3ccc(C(=O)NCCO)cc3)cc2-c2[nH]ncc2S1(=O)=O | 7%
O=C(Nc1ccccc1F)NC1CCN(c2ccnc(Nc3ccc(F)cc3)n2)C1 (stereo not drawn) [GSK1379722] | 100%
Cn1ccc2ncnc(Nc3ccc(Oc4cccc(Cl)c4)c(Cl)c3)c21 | 0%
CCC(CC)(CC)n1cnc2c(N)ncnc21 [SKF-97620] | 0%
Cl.Cn1ccc(-c2cccc(Nc3ccnc4cc(-c5nccs5)ccc34)c2)n1 [GW525701] | 21%
Fc1ccc(Nc2nccc(-c3c(-c4ccc(Cl)cc4)nn4ncccc34)n2)cc1F [GW829058] | 6%
COc1ccc(NC(=O)c2ccc(-c3cc(-c4nnc(C)o4)ccc3C)cc2)cc1 [GW595885] | 0%
CS(=O)(=O)CCNCc1ccc(-c2ccc3ncnc(Nc4ccc(OCc5ccccc5)c(Cl)c4)c3c2)o1.Cl [GW574783] | 13%
CCn1c(-c2ccncc2)nc2cnccc21 [SB-735216] | 0%
c1ccc(-c2ccc3c(-c4ccnc(Nc5ccc6c(c5)OCCO6)n4)cnn3n2)cc1 [GW818941] | 9%
Cc1cc(N2CCC(NS(=O)(=O)c3ccc(F)cc3)CC2)nc(Nc2cccc(C#N)c2)n1.O=C(O)C(F)(F)F [GSK1653537] | 0%
COc1ccc(Nc2nccc(N3CCC(NC(=O)Nc4ccc5c(c4)OCO5)C3)n2)cc1 (stereo not drawn) [GSK1379745] | 0%
